Experimental data: PubChem BioAssay
Calls of active or inactive are those of the source.

Key:
[1] = system: Human papillomavirus type 1a protein E7 (residues 44-93); assay: HPV1a E7 fragment binders on microarrays, primary screen, biochemical, small-molecule microarray, residues 44-93, 635 nm fluorescence (AID 1108); settings: small-molecule microarray binding, fluorescence 635 nm; higher = more signal;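 further: E7 fragment applied at 1 µg/mL in TBST for 1 h at 4 C; score combines spot fluorescence with its signal to noise ratio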
[2] = modulators of HCV replicon luciferase signal, primary screen, HCV replication inhibitor project, Huh7 cells, luciferase reporter (AID 1109); settings: 48 h, higher = more signal;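 further: huh7 hepatoma cells harbouring a luciferase neomycin HCV replicon reporter; luciferase luminescence as measure of HCV replicon replication; test concentration not given here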
[3] = molecular target: Left-right determination factor 2 (Homo sapiens) (UniProt O00292); assay: LEFTY2 binders on small-molecule microarrays, primary screen, biochemical, small-molecule microarray, 635 nm fluorescence scan (AID 1110); settings: LEFTY2 binding, higher = more signal
Sequence of Left-right determination factor 2 (Homo sapiens) (O00292 whole entry, looked up): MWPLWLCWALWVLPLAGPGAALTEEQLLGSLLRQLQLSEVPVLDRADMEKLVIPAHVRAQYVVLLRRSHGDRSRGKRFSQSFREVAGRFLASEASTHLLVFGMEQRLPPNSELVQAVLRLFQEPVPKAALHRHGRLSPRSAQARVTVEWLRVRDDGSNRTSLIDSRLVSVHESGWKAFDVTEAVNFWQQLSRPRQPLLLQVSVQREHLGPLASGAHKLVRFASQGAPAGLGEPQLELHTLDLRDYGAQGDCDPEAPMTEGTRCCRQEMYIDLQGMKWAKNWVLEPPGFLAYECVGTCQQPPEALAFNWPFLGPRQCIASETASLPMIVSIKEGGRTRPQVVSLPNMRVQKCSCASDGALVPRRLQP

[4] = molecular target: Calmodulin-1 (Homo sapiens) (UniProt P0DP23); assay: CALM1 binders on microarrays, EGTA buffer, profiling panel, biochemical, small-molecule microarray, Cy5-labelled CALM1 (AID 1111); settings: Cy5-CALM1 binding fluorescence, higher = more signal;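 further: labelled calmodulin applied in Tris saline Tween buffer holding calcium plus EGTA and DTT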
[5] = molecular target: Calmodulin-1 (Homo sapiens) (UniProt P0DP23); assay: calcium-bound CALM1 binders on microarrays, profiling panel, artefact control for SMM control-protein annotation, biochemical, small-molecule microarray, Cy5-labelled CALM1, plus calcium (AID 1112); settings: Cy5-CALM1 binding fluorescence, higher = more signal;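 further: score merges spot fluorescence with signal to noise from triplicate slides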
[6] = small-molecule microarray binders of probe aWnt5a, primary screen, biochemical, biotinylated probe, 635/667 nm fluorescence (AID 1113); settings: higher = more signal;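 further: score merges 667 nm fluorescence intensity with signal-to-noise per printed feature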
[7] = small-molecule microarray binders of probe aShh, primary screen, biochemical, biotinylated probe, 635/667 nm fluorescence (AID 1114); settings: higher = more signal;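 further: probe is biotin-labelled aShh protein from a stem cell growth factor screen; measures binding of labelled protein to compounds printed on the slide; score merges feature fluorescence at 667 nm with signal-to-noise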
[8] = small-molecule microarray binders of probe aNog, primary screen, biochemical, biotinylated probe, 635/667 nm fluorescence (AID 1115); settings: higher = more signal;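 further: probe is biotinylated aNog protein used at 0.15 µg/mL for 1 h at 4 C; z-score combines 667 nm fluorescence of each spot with its signal to noise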
[9] = molecular target: Torsin-1A-interacting protein 1 (Homo sapiens) (UniProt Q5JTV8); assay: LAP1 binders from COS7 cell lysate, primary screen, small-molecule microarray, 635/667 nm fluorescence (AID 1116); settings: COS7-hLAP1 lysate binding, 635 nm fluorescence, higher = more signal
Sequence of Torsin-1A-interacting protein 1 (Homo sapiens) (Q5JTV8 whole entry, looked up): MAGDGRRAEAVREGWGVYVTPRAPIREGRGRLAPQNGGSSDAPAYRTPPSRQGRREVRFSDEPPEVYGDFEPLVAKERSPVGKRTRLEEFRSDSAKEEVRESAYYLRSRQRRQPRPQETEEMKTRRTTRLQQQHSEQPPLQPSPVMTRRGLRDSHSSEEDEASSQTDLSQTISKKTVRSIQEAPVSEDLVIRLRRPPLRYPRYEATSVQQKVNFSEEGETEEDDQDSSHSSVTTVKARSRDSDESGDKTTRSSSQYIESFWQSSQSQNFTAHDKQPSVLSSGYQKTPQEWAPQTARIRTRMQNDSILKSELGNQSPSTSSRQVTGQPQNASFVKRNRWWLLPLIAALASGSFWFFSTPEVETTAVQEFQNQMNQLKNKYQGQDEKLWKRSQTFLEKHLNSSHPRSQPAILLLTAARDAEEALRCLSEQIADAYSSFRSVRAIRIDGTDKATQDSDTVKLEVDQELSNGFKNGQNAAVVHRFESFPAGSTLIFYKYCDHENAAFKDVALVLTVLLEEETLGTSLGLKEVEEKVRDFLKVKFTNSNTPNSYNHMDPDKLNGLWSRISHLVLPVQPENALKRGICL

[10] = molecular target: Alpha-bungarotoxin (Bungarus multicinctus) (UniProt P60615); assay: alpha-bungarotoxin binders on microarray, profiling panel, artefact control for SMM control protein annotation, biochemical, small-molecule microarray, Alexa647 label, 635/667 nm fluorescence (AID 1117); settings: alpha-BTX-A647 binding fluorescence, higher = more signal
Sequence of Alpha-bungarotoxin (Bungarus multicinctus) (P60615 whole entry, looked up): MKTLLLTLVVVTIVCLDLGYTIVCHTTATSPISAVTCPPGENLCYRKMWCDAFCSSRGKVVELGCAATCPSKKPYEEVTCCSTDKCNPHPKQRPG

Albumin (Bos taurus) = Albumin (Bos taurus) (UniProt P02769); assay: bovine serum albumin binders on microarray, profiling panel, artefact control for SMM control protein annotation, biochemical, small-molecule microarray, Alexa647 label, 635/667 nm fluorescence (AID 1118); settings: BSA-A647 binding, fluorescence 635 nm, higher = more signal;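 further: score merges 667 nm emission intensity and signal-to-noise per printed compound spot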
Sequence of Albumin (Bos taurus) (P02769 whole entry, looked up): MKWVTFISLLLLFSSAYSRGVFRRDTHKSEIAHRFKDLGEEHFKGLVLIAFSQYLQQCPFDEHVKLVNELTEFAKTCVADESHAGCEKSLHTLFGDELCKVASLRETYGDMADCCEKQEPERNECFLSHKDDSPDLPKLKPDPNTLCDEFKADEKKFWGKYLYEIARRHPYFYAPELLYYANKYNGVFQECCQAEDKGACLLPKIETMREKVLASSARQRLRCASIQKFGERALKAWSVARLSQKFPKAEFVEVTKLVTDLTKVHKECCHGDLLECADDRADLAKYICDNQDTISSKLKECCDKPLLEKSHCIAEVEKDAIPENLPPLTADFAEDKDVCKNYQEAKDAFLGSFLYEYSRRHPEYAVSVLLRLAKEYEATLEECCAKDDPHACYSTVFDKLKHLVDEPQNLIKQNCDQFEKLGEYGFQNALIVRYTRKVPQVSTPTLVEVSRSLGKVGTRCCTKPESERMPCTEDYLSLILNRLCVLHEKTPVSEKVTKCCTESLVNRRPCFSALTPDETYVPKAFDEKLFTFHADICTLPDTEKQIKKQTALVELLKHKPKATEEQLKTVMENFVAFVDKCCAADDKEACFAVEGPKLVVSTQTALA

[11] = small-molecule microarray binders of probe aXIP, primary screen, biochemical, NeuroSMM set, 635/667 nm fluorescence (AID 1119); settings: higher = more signal, called active from +8 up or from −8 down;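 further: probe is the protein aXip251-270 applied at 1 µg/mL to compound-printed slides; binding of probe to printed compounds measured as 667 nm fluorescence plus signal to noise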
[12] = small-molecule binders of probe aNOTCH3, primary screen, biochemical, small-molecule microarray, 635/667 nm fluorescence (AID 1120); settings: higher = more signal;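 further: probe is a biotin-tagged antibody raised against NOTCH3 rather than NOTCH3 protein; score merges spot fluorescence near 667 nm with spot signal to noise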
[13] = small-molecule binders of probe aNOTCH2, primary screen, biochemical, small-molecule microarray, 635/667 nm fluorescence (AID 1121); settings: higher = more signal;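 further: score merges feature fluorescence read at 667 nm with its signal to noise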
[14] = molecular target: Carbonic anhydrase 2 (Homo sapiens) (UniProt P00918); assay: CAII small-molecule binders, profiling panel, biochemical, small-molecule microarray, Alexa647-labelled CAII (AID 1122); settings: CAII-A647 binding fluorescence, higher = more signal
[15] = COS7 lysate on small-molecule microarray, probe aHis, 635 nm (AID 1123); settings: COS7 cell lysate, fluorescence, higher = more signal;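 further: z-score combines 667nm fluorescence intensity with signal-to-noise per printed compound spot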
[16] = compound binding in COS7 lysate, probe aLAP1, primary screen, cell lysate, small-molecule microarray (AID 1124); settings: probe aLAP1, fluorescence, higher = more signal;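 further: lysate comes from COS7 cells expressing LAP1 and is applied at 0.3 µg/mL; score merges spot fluorescence near 667 nm with signal-to-noise over triplicate slides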
Sam68 (KHDRBS1) = assay: Sam68 small-molecule binders, primary screen, biochemical, small-molecule microarray, 635 nm fluorescence (AID 1125); settings: small-molecule microarray binding, higher = more signal;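 further: score merges 667 nm channel intensity with signal to noise over triplicate slides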
[17] = system: Chordin-like protein 2 (CHRDL2); assay: CHRDL2 small-molecule binders, primary screen, biochemical, small-molecule microarray, 635 nm fluorescence (AID 1126); settings: small-molecule microarray binding, fluorescence 635 nm; higher = more signal;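 further: printed compound slides probed with Chrdl2 protein at 4 µg/mL for 1 h at 4 C; score merges 667 nm emission intensity with signal to noise over three replicate slides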
[18] = molecular target: Concanavalin-A (Canavalia ensiformis) (UniProt P02866); assay: ConA small-molecule binders, primary screen, artefact control for SMM control protein annotation, biochemical, small-molecule microarray, Alexa647 label, 635 nm (AID 1127); settings: ConA-A647 binding fluorescence, higher = more signal;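 further: z combines 667 nm emission intensity with signal-to-noise across three replicate slides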
Sequence of Concanavalin-A (Canavalia ensiformis) (P02866 whole entry, looked up): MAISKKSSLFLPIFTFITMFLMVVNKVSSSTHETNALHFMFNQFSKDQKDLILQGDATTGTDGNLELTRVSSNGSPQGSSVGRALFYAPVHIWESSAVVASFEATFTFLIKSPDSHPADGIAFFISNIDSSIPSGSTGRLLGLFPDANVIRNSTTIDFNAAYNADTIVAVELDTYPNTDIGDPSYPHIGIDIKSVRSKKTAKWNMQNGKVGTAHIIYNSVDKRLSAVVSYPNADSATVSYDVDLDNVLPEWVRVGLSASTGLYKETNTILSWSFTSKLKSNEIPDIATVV

Row | SMILES | composite z-score [1] | z-score [2] | composite z-score [3] | composite z-score [4] | composite z-score [5] | composite z-score [6] | composite z-score [7] | composite z-score [8] | composite z-score [9] | composite z-score [10] | composite z-score (Albumin (Bos taurus)) | composite Z-score [11] | composite z-score [12] | composite z-score [13] | composite z-score [14] | composite z-score [15] | composite z-score [16] | composite z-score (Sam68 (KHDRBS1)) | composite z-score [17] | composite z-score [18]
1 | C=CCC(OC(C)=O)[C@@H]1[C@@H](N(Cc2ccc(-c3cccc(C(F)(F)F)c3)o2)C(=O)c2ccc(C)cc2)c2cc(OCCCO)ccc2N1C(=O)Cc1ccc(OC)cc1 (stereo not given in full) | -0.918 | -0.466 | -0.115 | -0.697 | -1.06 | 0.0327 | -0.439 | -0.565 | 0.163 | -0.056 | -0.356 | 0.899 (inactive) | -0.0311 | -0.194 | -0.26 | -0.333 | -0.27 | -0.367 | 0.186 | 0.0203
2 | O=C1O[C@H](c2ccccc2)[C@H](c2ccccc2)N2[C@H]1[C@@H](C(=O)Nc1nc3ccccc3s1)[C@]1(C(=O)Nc3ccc(C#CC4=CCCCC4)cc31)[C@H]2c1ccc(O)cc1 | 1.38 | -0.832 | 0.0561 | 1.18 | 0.366 | -0.0203 | 0.0465 | 0.178 | 1.17 | 1.4 | 0.658 | 0.156 (inactive) | 0.278 | -0.117 | 0.185 | 2.16 | -0.0648 | 1.3 | -0.12 | 0.973
3 | CCC(CC)C(O)C1C=CC2C(=O)N(c3ccccc3)C(=O)C2N1Nc1ccc([N+](=O)[O-])cc1 (stereo not given) | 1.47 | -0.451 | -0.139 | 1.27 | 0.717 | 0.152 | 0.04 | 0.0323 | 0.0001 | 1.42 | 1.01 | 1.13 (inactive) | 0.443 | 0.125 | 0.573 | 1.72 | 1.35 | 1.3 | -0.0998 | 1.05
4 | C=C(COC)/C(=C/C[C@H](OC(C)=O)c1cccc(OCCO)c1)c1cnc2ccccc2c1 | 1.4 | -1.7 | 0.536 | -0.0062 | -0.892 | -0.0512 | -0.147 | 0.353 | 0.416 | 2.04 | 0.497 | 0.0575 (inactive) | 0.0556 | -0.0817 | 0.917 | 0.109 | 0.267 | 1.24 | 1.35 | 1.05
5 | Cc1ccc(C(C)CC(O)C2C=CC3C(=O)N(c4ccccc4)C(=O)C3N2Nc2ccc(C#N)cc2)o1 (stereo not given) | 1.42 | 0.0453 | 0.168 | 1.48 | 0.314 | -0.0044 | 0.138 | 0.526 | 1.16 | 1.17 | 1 | -0.102 (inactive) | 0.0744 | 0.115 | 0.707 | 3.21 | 0.825 | 1.29 | -0.387 | 1.16
6 | CC1CC/C=C\[C@H]2OC34C=CCN(C(C)(C)C)C(=O)[C@H]3N(C(CO)C(C)C)C(=O)[C@@H]4C2C(=O)O1 (stereo not given in full) | -1.26 | 0.434 | 0.272 | -0.745 | -0.554 | -0.0882 | 0.0469 | -0.316 | 0.952 | -0.62 | -0.667 | 0.148 (inactive) | -0.0647 | -0.0974 | 0.867 | 1.37 | 0.876 | 0.117 | -0.165 | -0.268
7 | Cc1ccccc1C(O)C1C=CC2C(=O)N(c3ccccc3)C(=O)C2N1Nc1ccc([N+](=O)[O-])cc1 (stereo not given) | 1.42 | -0.598 | 0.174 | 1.05 | 0.656 | -0.012 | 0.0684 | 1.63 | 2.03 | 0.625 | 0.84 | 1.19 (inactive) | 0.116 | -0.0796 | 0.684 | 2.73 | 1.03 | 1.3 | -0.051 | 1.14
8 | CCOC(=O)C1=CC[C@@H](c2ccccc2)N(S(=O)(=O)c2ccc(C)cc2)[C@H]1c1cccc(OC)c1 | 1.09 | -1.96 | 0.177 | 0.0295 | 0.622 | 0.0422 | 0.0898 | 0.266 | 0.854 | 1.3 | 0.909 | 1.15 (inactive) | 0.199 | 0.137 | 0.422 | 0.899 | 0.0214 | 1.06 | -0.0412 | 0.913
9 | C=C(/C(=C/C[C@@H](OC(C)=O)c1ccc(CO)o1)c1cc(C(=O)OC)ccc1OC)C(C)C | 0.443 | -0.9 | 0.192 | 0.189 | -0.657 | 0.0251 | 0.216 | 0.141 | -0.144 | -0.0861 | 0.461 | -0.0662 (inactive) | 0.232 | -0.124 | 0.662 | 1.31 | 0.0806 | 0.561 | 0.0347 | 0.395
10 | O=C(O)[C@H]1C[C@H]2C(=O)N[C@@H](Cc3ccccc3)C(=O)N2[C@H]1c1cccc(OCCO)c1 | 0.0635 | 4.5 | 0.978 | -0.309 | -0.411 | 0.0079 | -0.214 | 0.185 | 0.543 | 0.366 | -1.09 | 0.309 (inactive) | 0.182 | -0.0609 | 0.634 | 0.26 | -0.0699 | 1.05 | 1.01 | 0.95
